Data on 13 compounds can be found in PubChem BioAssay (NCI).

The structures appear in SMILES notation. About 83,000 compounds went through this panel and 20% of them were active in at least one assay; those are over-represented in the sample as a whole.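 Testing used 96-well plates and a 48-hour single-concentration exposure. Example: -40 means 40% of the starting cells died.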 A number with no mark means an inactive call. Calls of active or inactive are those of the source. How the source made its calls: active means growth percent below 10; inactive means the rest.

Common to all, as to experiment: NCI-60 one-dose screen, 48 h (100 = growth as untreated, 0 = no growth, -100 = all killed)
Conditions in all cases: 10 µM unless noted

In assay [1] the test system is SK-MEL-2 melanoma.
Assay [2] concerns EKVX NSCLC.
The test system of assay [3] is SN12C renal.
The subject of assay [4] is UO-31 renal.
For assay [5], the system named is TK-10 renal.
The test system of assay [6] is ACHN renal.
The subject of assay [7] is CAKI-1 renal.
Assay [8] has as its system A498 renal.
Assay [9] concerns CCRF-CEM leukemia.
Assay [10] has as its system MOLT-4 leukemia.
Assay [11] has as its system SR leukemia.
Assay [12] concerns RPMI-8226 leukemia.
For assay [13], the system named is OVCAR-8 ovarian.
Assay [14] has as its system OVCAR-5 ovarian.
Assay [15] has as its system OVCAR-4 ovarian.
Assay [16] has as its system SK-OV-3 ovarian.
Assay [17] relates to IGROV1 ovarian.
Assay [18] deals with OVCAR-3 ovarian.
For assay [19], the system named is HS 578T breast.
For assay [20], the system named is NCI/ADR-RES ovarian.

On to `O=C1SCN(Cc2ccccc2)CN1Cc1ccccc1`, for which the growth in assay [1] is 101%; in [2], 101%; in assay [3], 96.3%; in assay [4] it was 57.9%; in assay [5], 111%; in assay [6], 107%. Moreover, the growth was 95.9% in assay [7]; 78.2% in assay [8]; 61.3% in assay [9]; 71.8% in [10]; 8.82% (active) in [11]; 43.7% in assay [12]. For the same compound, the growth in [13] was 90.7%; in assay [14], 105%; in assay [15], 109%; in [16], 107%; in assay [17], 97.2%; in [18], 105%. In addition, the growth in assay [19] was 95.5%; in [20], 100%.
As to `O=C(N/N=C/c1ccc([N+](=O)[O-])cc1)c1ccccc1Nc1ccnc(C(F)(F)F)c1`, the growth was 58.5% in [1]; 67.5% in [2]; 83.9% in assay [3]; 67.8% in assay [4]; 83.4% in [5]; 82.6% in assay [6]. In addition, the growth was 76.4% in [7]; -26.1% (active) in assay [8]; 77.9% in [9]; 86.3% in assay [10]; 99.6% in assay [11]; 11.2% in assay [12]. Besides, the growth in assay [13] was 86.8%; in [14], 75.7%; in [15], 61.1%; in assay [16], 84.9%; in assay [17], 75.3%; in [18], 91.5%. The growth was -27.6% (active) in assay [19] and 71.9% in [20].
Consider `COc1cnc2c(c1)C(=O)c1c-2n(CCCN2CCCC2)c(=O)c2cc(Cl)ccc12`, for which the growth was 65.2% in assay [1]; 46.6% in assay [2]; 27.5% in assay [3]; 15.9% in assay [4]; 39.4% in assay [5]; 7.7% (active) in assay [6]. In addition, the growth in [7] is 42.4%; in assay [8], -9.2% (active); in assay [9], -38.1% (active); in [10], -24.4% (active); in assay [11], -42.9% (active); in [12], 20.3%. The growth was 26.1% in assay [13]; 64.8% in assay [14]; 45.4% in assay [15]; 19.6% in [16]; 39.4% in assay [17]; 55% in assay [18]. Also, the growth in assay [19] is 49.1%; in assay [20], 35.1%.
As for `CCCC(CCC)(C(N)=O)C(=O)O`, the growth was 120% in assay [1]; 105% in [2]; 102% in [3]; 92.2% in assay [4]; 115% in assay [5]; 103% in [6]. Besides, the growth in [7] was 95.3%; in assay [8], 104%; in [9] it was 103%; in assay [10], 113%; in assay [11], 111%; in [12], 112%. The growth is 102% in assay [13]; 99.6% in assay [14]; 101% in assay [15]; 105% in [16]; 119% in assay [17]; 110% in assay [18]. The growth in assay [19] is 106%; in [20], 107%.
Consider `C#Cc1cccc(Nc2nc3cc([N+](=O)[O-])ccc3nc2Nc2ccc(O)cc2)c1`, for which the growth was -29.5% (active) in assay [1]; 23.1% in assay [2]; 24.9% in assay [3]; 14.6% in assay [4]; 3.86% (active) in assay [5]; 9.93% (active) in assay [6]. In addition, the growth is 36.4% in [7]; 49.4% in [8]; 6.32% (active) in [9]; 0.253% (active) in assay [10]; 3.34% (active) in [11]; 11.9% in assay [12]. Besides, the growth was 18.3% in [13]; 45.8% in assay [14]; 43.9% in [15]; 39% in assay [16]; 27.2% in assay [17]; -26.2% (active) in assay [18]. For the same compound, the values for the growth in assay [19] and in [20] were 44.6% and 24.7%, respectively.
Consider `Cc1ccc(Nc2cccc3ccccc23)cc1`, for which the growth in assay [1] is 93.3%; in assay [2], 101%; in assay [3], 96.6%; in assay [4], 45.5%; in assay [5] it was 59.7%; in [6] it was 84.8%. The growth in [7] is 63.3%; in [8], 83.3%; in [9] it was 84.8%; in assay [10] it was 77.3%; in assay [11] it was 62.1%; in [12], 76.5%. Besides, the growth in [13] is 96.2%; in [14], 93.2%; in assay [15], 78.9%; in assay [16] it was 101%; in assay [17], 73.2%; in assay [18], 89.1%. Besides, the growth is 83.4% in assay [19] and 78.1% in [20].
Regarding `COc1cc2c(=O)n(CCCN(C)C)c3c4cc[nH]c4ncc3c2cc1OC`, the growth in assay [1] is 71.5%; in assay [2] it was 51.1%; in assay [3], 33.9%; in assay [4], 34.1%; in [5], 53.7%; in [6], 26.6%. Also, the growth in assay [7] was 84.5%; in assay [8], 18.8%; in [9], 34.5%; in assay [10], -6.64% (active); in assay [11], 15.7%; in [12], 22.2%. Also, the growth is 27.8% in [13]; 71% in assay [14]; 34.7% in [15]; 42.8% in assay [16]; 45.2% in [17]; 49.1% in assay [18]. The growth in [19] was 65%; in assay [20] it was 89.4%.
As to `C=CCCCCOc1cccc(/C=C2\N=C3SCCCN3C2=O)c1`, the growth in [1] was 91.3%; in assay [2] it was 95.9%; in assay [3], 89.8%; in assay [4], 76.6%; in assay [5], 99.4%; in [6] it was 99.2%. For the same compound, the growth in [7] is 92.6%; in assay [8], 82.9%; in assay [9] it was 121%; in assay [10], 96.9%; in [11], 125%; in [12], 103%. In addition, the growth is 101% in assay [13]; 106% in assay [14]; 87.6% in assay [15]; 97.7% in [16]; 88.6% in [17]; 107% in [18]. Besides, the growth in assay [19] is 112%; in assay [20], 95.6%.
For the compound `CN(C)c1ccc(C2(Cl)c3ccccc3N(C)c3ccccc32)cc1`, the growth is 61.2% in assay [1]; 47.8% in assay [2]; 19.1% in [3]; 71.8% in assay [4]; 64.3% in [5]; 55.6% in assay [6]. In addition, the growth in assay [7] is 81.2%; in assay [8] it was 77.2%; in assay [9], 27.7%; in assay [10], 49.7%; in [11], 25.4%; in assay [12] it was 21.1%. The growth in assay [13] was 7.94% (active); in assay [14], 91.7%; in assay [15], 59.5%; in [16], 77.6%; in [17], 46.5%; in [18], 35.8%. Moreover, the values for the growth in assay [19] and in [20] were 71.7% and 94.6%, respectively.
As for `OC(COCc1ccccc1)COCc1ccccc1`, the growth is 111% in assay [1]; 91.5% in [2]; 104% in assay [3]; 91.6% in assay [4]; 109% in [5]; 99% in assay [6]. Further, the growth in [7] was 96.5%; in assay [8], 89.7%; in [9] it was 99.5%; in assay [10], 96.4%; in [11], 89.2%; in assay [12], 109%. The growth is 106% in assay [13]; 108% in assay [14]; 107% in assay [15]; 103% in [16]; 108% in assay [17]; 94.7% in assay [18]. Moreover, the growth in [19] was 122%; in [20], 127%.
Turning to `O=S1(=O)NCCCN1CCNc1nccc(-c2c(-c3cccc(O)c3)nc3sccn23)n1`, the growth in assay [1] is 29.4%; in assay [2], 141%; in assay [3], 43.4%; in assay [4], 94.1%; in [5], 121%; in [6], 50.5%. The growth in [7] is 67.4%; in [8], 98.9%; in assay [9], 60.1%; in assay [10] it was 65.2%; in assay [11], 23.2%; in assay [12] it was 107%. The growth is 83% in assay [13]; 108% in assay [14]; 85.4% in [15]; 43.6% in assay [16]; 56.7% in assay [17]; 73.3% in assay [18]. The growth was 70.4% in [19] and 116% in assay [20].
Turning to `CNC(=O)c1c(NC(=O)c2cccc(C(F)(F)F)c2)sc2c1CCC(=O)C2`, the growth in assay [1] is -16.5% (active); in assay [2] it was 4.31% (active); in [3], 3.13% (active); in assay [4], -94.3% (active); in assay [5] it was 32.1%; in [6] it was -66.9% (active). Moreover, the growth was -22.5% (active) in [7]; -5.84% (active) in assay [8]; -0.844% (active) in assay [9]; -7.92% (active) in [10]; 1.53% (active) in assay [11]; -33% (active) in assay [12]. For the same compound, the growth in assay [13] is 8.86% (active); in assay [14] it was -22.2% (active); in assay [15] it was -81.5% (active); in assay [16] it was -5.12% (active); in [17] it was -24.8% (active); in [18] it was 3.37% (active). Moreover, the growth in assay [19] is 17.7%; in assay [20], -7.1% (active).
As for `Cc1c2c(cc3c1[nH]c1ccccc13)C=NCC2`, the growth in assay [1] was 109%; in assay [2], 80%; in [3] it was 90.8%; in [4], 80%; in assay [5] it was 113%; in assay [6] it was 96.9%. For the same compound, the growth is 92.9% in assay [7]; 71.7% in assay [8]; 75.9% in [9]; 83.3% in [10]; 64.1% in [11]; 87% in [12]. In addition, the growth is 94.1% in assay [13]; 98.3% in assay [14]; 94% in assay [15]; 96.5% in assay [16]; 105% in assay [17]; 101% in assay [18]. The growth in [19] is 99.1%; in assay [20], 85.6%.
